# Experimental data reported in the supplement of paper PMC10681739.
# Key:
# ETS1 = target: T1, ETS1 (UniProt P14921); test: ETS1 binding intensity (PBM fluorescence), ETS1 alone (arbitrary fluorescence units); higher = stronger binding; conditions: ETS1 concentration 1 nM; RUNX1 concentration 0 nM
# T1 sequence: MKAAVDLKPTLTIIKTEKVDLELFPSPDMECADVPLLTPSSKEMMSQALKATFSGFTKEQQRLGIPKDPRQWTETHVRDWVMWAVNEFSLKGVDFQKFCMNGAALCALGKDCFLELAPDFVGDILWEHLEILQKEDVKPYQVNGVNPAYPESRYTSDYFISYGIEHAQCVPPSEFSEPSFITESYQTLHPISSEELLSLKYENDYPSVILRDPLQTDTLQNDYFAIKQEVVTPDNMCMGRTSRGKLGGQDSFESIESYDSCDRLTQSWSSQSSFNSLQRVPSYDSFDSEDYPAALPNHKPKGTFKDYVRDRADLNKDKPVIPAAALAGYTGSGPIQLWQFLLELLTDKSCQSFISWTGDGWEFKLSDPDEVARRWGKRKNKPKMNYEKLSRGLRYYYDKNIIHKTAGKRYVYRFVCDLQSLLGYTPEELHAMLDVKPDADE
# RUNX1 [1] = target: RUNX1 (UniProt Q01196); test: RUNX1 binding intensity (PBM fluorescence), RUNX1 alone (arbitrary fluorescence units); higher = stronger binding; conditions: RUNX1 concentration 2 nM; ETS1 concentration 0 nM
# Protocol: (§1)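 Cooperative gcPBM on 36-bp genomic probes with neighbouring ETS1 and RUNX1 sites. Recombinant human RUNX1 (2 nM) was incubated alone or with ETS1 (25 nM) and detected with anti-RUNX1 antibody plus Alexa488 secondary. Values are medians over 4 replicate spots; the RUNX1+ETS1 data were normalised to the RUNX1-only data. The probes sit in constant array flanks that are not printed.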
# RUNX1 [2] = target: RUNX1 (UniProt Q01196); test: RUNX1 binding intensity (PBM fluorescence) in presence of ETS1, normalised to RUNX1-only experiment (arbitrary fluorescence units); higher = stronger binding; conditions: RUNX1 concentration 2 nM; ETS1 concentration 25 nM
# Protocol: as §1
# 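For RUNX1 binding intensity (PBM fluorescence) in presence of ETS1, normalised to RUNX1-only experiment in this document: Full-length recombinant human ETS1 or RUNX1 bound to double-stranded 36-bp genomic probes on microarrays, detected by protein-specific primary antibody and Alexa488 secondary, spot fluorescence as median of four replicate spots.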
# 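For RUNX1 binding intensity (PBM fluorescence), RUNX1 alone in this document: Full-length recombinant human RUNX1 bound to double-stranded 36-bp genomic probes on a high-density microarray, scored as Alexa488 fluorescence per spot via anti-RUNX1 antibody, median of four replicate spots.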
# Chain of RUNX1 (Q01196 whole entry): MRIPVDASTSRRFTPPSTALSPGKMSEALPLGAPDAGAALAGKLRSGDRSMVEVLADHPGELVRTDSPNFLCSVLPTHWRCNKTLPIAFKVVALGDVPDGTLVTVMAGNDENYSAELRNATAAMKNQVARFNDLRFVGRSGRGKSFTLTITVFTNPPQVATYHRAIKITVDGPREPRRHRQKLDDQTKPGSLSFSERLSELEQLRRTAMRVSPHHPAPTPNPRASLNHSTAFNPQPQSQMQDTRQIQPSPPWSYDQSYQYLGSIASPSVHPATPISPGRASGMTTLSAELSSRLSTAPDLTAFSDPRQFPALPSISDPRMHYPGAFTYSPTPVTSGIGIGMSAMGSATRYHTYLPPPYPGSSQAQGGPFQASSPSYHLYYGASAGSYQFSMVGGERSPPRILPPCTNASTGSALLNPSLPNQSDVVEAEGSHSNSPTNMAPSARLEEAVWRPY
Sequence,ETS1 binding intensity (ETS1),RUNX1 binding intensity (RUNX1 [1]),RUNX1 binding intensity (RUNX1 [2])
GAGGAACCCAAAGTAGGATGTGGTTTTGCAATTGGA,757,1020,1770
TTAGGCTCATGGGAAATGTGGTTTCTAAATCGCGGG,494,,988
AGCTGCAGTTGGGCAGGAAACCACAATGTCGAAGAC,2490,1320,2400
AGCCGTCATTCAGGATGTGGTGACAGACATGGAGAC,1200,769,1320
GCTTAAGGAAGGGACAACTAGAGTGGGTTACTCTGC,,,717
ACACCTCAGGAAGTGGCAGAGACCACAACAAGTCAG,701,,1620
GCAGTTTCAAGAGGATGTGGTCTCTTTCACTGCCTG,1160,724,1080
GTTGTGCTCTTTCCTGCTTCCCGCAGTTTTTTAGTT,626,,1890
ACGTCAGCATCCGCCGGGCTCGCGGTAAGGTGTGAG,,,1280
GCCACAGCCGGAAGCAGGCTGACCACAAGTGCTAAG,1880,,6190
GAGCCGGAAGTGAAGGAGGGCTTGTGGGAGATGGAG,2710,,1210
CAAGGCACCAACGGATGTGGTATCTGGTGAGGGCTT,2150,,2430
TGTTTTTGTTTCCGTTTACAAACCACAACAAAGGTG,736,2390,4730
CAAGCCAACATCCTGACAGTTTAGAAACCACAGGAG,464,779,1300
CTGAAACAGGAAGCTGAGGGTGCGGTTGGGGGAGGA,2210,,1520
AGTTGGTTCCTTCCGGTGGGTTTGTGGGTTTGGGGT,1420,,2390
GCAGAAACAGGAAGAGACAGGGCTGACCGCAGCAGG,1290,,2340
CCCGGCCACTTCCGCCTATTGCGGGCGTCGGCTAGG,1440,,4310
GCGCGGCCCGGAAGGGGGTAACCGCTGAGTCTTTGA,,,1010
ATAGACTCAGGAAGTGATTGTGGTAAGATTCTATAT,,,1440
GGCCTTCATTACACAGGATGCGGTTGAAATGCATCA,4110,,1630
TCCTAAAGCAGGAAATAGTGAGGCTACCGCAGTGTC,4180,713,1090
TAGCCACGAACCGGAAACGTTAAACCACAGCTCCGT,9650,,5730
CAGCACGCAGGAAGCACATGTGGTGGGGCTCTTCCA,674,742,1030

Sequence,ETS1 binding intensity (ETS1),RUNX1 binding intensity (RUNX1 [1]),RUNX1 binding intensity (RUNX1 [2])
TGGGGGATGGCAGCAGGATGTGGTTATCTCAGAAAG,3330,814,1940
AGTGCAGAGTGGACAGGATGTGGTGGAGGTGAGAGA,5690,723,1500
TTACCATCGCCCTTCCTGTGGGCTGGGAGGCCAGGT,468,754,1060
TTACCCCGGCGGAACGGAGGCCTGCGGTCGCGGCGG,,,1210
TTTCCACTTCCTGTTCTACTTGTGGCTACTGACTCA,2530,,3380
TTTCTGAAACCCTCAGGATGTGGGTTTTCACACTGT,1310,,1100
TCTGTCGTCCCACTTCCTGCTGCGGTTTCCACCTCG,3340,,21300
TGTGAACTGACAGGATGTGGTACAAGGCTTACAAAG,4830,730,1780
GTCCCCTGAATTTTCCTGTGGTTCTTATCACCAGGT,,,1360
CGAACTCCCGTCCGGCCGCGCCCGCAGCCCGCCGCC,,,1130
GAGGGGGAGGTTTCCGGGGCCTGTGGTTACTACACT,438,,1910
GGCAACCGGCCCCGGAAGTTGCGGCAGGTGCGTCCA,5780,,1640
TGGCAGAGCACATCCTGTGCGGTTTTCAGTTTTGCT,1120,,5430
TTTCTTCTGATCTTCCTCCCCGCACGTCTGCACAGG,,,1020
GGAAAAGGAAGTGGCTTTGACTTGCGGGCAGGGAGA,1020,733,2560
TACAGGAACTTCCTGCGCGGCTGCTGTGGTTGCGAG,794,684,1680
ACAGTCGCACCGGAAGCTGCCCGCGGTGTTGACACA,8580,700,1360
TCCTATATACTTCCGTTTGCCTCGCGGTTTCTTTCT,1300,2730,4520
TTGAATATGAAAGGAAGTGGTTAGGTGATGTGTTCT,2370,826,1350
CCCGTTCTCCGGAAGTGCGCGGGTTGGAGCTGAAGC,4390,760,1600
AACAGTTGCATAGGAAGTGGTCAGCTCTCCTCCACC,1260,828,999
CTTGGCGGAAGTGGTGTGGGGGAGGTAGCCCGCAGT,1840,753,3460
CCTGTCCGGAAGTCCTGAGAGGGAATCGCCCGCAAA,2300,963,1690
